Assay results: PubChem BioAssay (Tox21)
Where “and” joins values, the source holds several entries; their conditions need not be identical. Equal values may be shown once. Inconclusive results are not listed. Calls of active or inactive are those of the source. Unless noted, calls follow the shape of the dose curve; as a rule, active = well fitted curve in the direction sought with a large enough effect in the repeat runs; inconclusive = weak or mixed curves; inactive = no such curve, though single readings can be large; an effect the other way counts as inactive or inconclusive.

Assays:
[1] = qHTS assay to identify small molecule antagonists of the retinoid acid receptor (RAR) signaling pathway - cell viability counter screen (AID 1159551); also: nearly all actives have a fitted effect of over 35% in size
Procedure, shortened: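 Cytotoxicity counter screen: ATP content quantified by CellTiter-Glo luminescence in C3RL4 cells treated 6 hr at 37 C with compound and retinol (1 uM final). Cells plated at 1,000/well and cultured overnight before dosing.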

[2] = qHTS assay to identify small molecule antagonists of the estrogen related receptor (ERR) signaling pathway from Tox21 library - cell viability counter screen (AID 1224834); also: nearly all actives have a fitted effect of over 30% in size; also: potency is read from the fitted curve at half-maximal effect
Procedure, shortened: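 CellTiter-Fluor fluorescence, read after 30 min at 37 C, measures viability of ERR cells. Cells plated at 2,000/well and incubated 6 h before pin-tool compound addition, then exposed 17.5 hours at 37 C.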

[3] = molecular target: Luciferin 4-monooxygenase (Photinus pyralis) (UniProt P08659); assay: qHTS assay to identify small molecule inhibitors of firefly luciferase (AID 1224835); also: series mostly up to about 120 µM; nearly all actives have a fitted effect of over 25% in size
Procedure, shortened: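 Biochemical qHTS: compounds run as interplate titrations against purified firefly enzyme, with D-luciferin and ATP each at its KM concentration. Light output recorded by CCD imaging.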

[4] = qHTS assay to identify small molecule agonists of the constitutive androstane receptor (CAR) signaling pathway - cell viability counter screen (AID 1224836); also: nearly all actives have a fitted effect of over 45% in size; also: potency is read from the fitted curve at half-maximal effect
Procedure, shortened: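 Multiplexed viability check: HepG2-CYP2B6-hCAR cells, 15-point compound dosing, 0.75 uM PK11195 final, 23 h at 37 C, CellTiter-Fluor fluorescence.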

[5] = qHTS assay to identify small molecule antagonists of the constitutive androstane receptor (CAR) signaling pathway - cell viability counter screen (AID 1224837); also: nearly all actives have a fitted effect of over 45% in size; also: potency is read from the fitted curve at half-maximal effect
Procedure, shortened: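 Cytotoxicity counter-screen: CellTiter-Fluor fluorescence after 23 h compound exposure (15-point qHTS) in double-stable HepG2-CYP2B6-hCAR cells, with 50 nM CITCO added.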

[6] = qHTS assay to identify small molecule agonists of the estrogen related receptor signaling pathway with the pleiotropic PPARgamma coactivator (PGC) from Tox21 10K library (AID 1224842); also: nearly all actives have a fitted effect of over 15% in size
Procedure, shortened: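 PGC/ERR reporter cell line, 2,000 cells per well, incubated 6 h at 37 C before 23 nL compound in DMSO was added. After 18 h at 37 C, One-Glo luminescence read following 30 min at room temperature.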

[7] = molecular target: Thyrotropin receptor (Homo sapiens) (UniProt P16473); assay: qHTS assay to identify small molecule agonists of the thyroid stimulating hormone receptor (TSHR) signaling pathway (AID 1224843; calls by dose curve; also: nearly all actives have a fitted effect of over 45% in size; also: potency is read from the fitted curve at half-maximal effect)
Procedure, shortened: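 Agonist-mode screen: TSHR HEK293 cells received test chemicals for half an hour at room temperature, then HTRF cAMP detection reagents for one hour prior to fluorescence measurement. Each chemical ran as a 15-concentration series, triplicated.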

[8] = qHTS assay to identify small molecule agonists of the hypoxia (HIF-1) signaling pathway - cell viability counter screen (AID 1224844; calls by dose curve; also: nearly all actives have a fitted effect of over 50% in size; also: potency is read from the fitted curve at half-maximal effect)
Procedure, shortened: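 Cytotoxicity measured by CellTiter-Glo ATP luminescence in the wells also read for beta-lactamase signal. Cells were HRE-bla ME-180 (2,000/well, 0.5% dialyzed FBS), exposed to compounds for 17 h at 37C.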

[9] = qHTS assay to identify small molecule antagonists of the estrogen related receptor signaling pathway with the pleiotropic PPARgamma coactivator (PGC) from Tox21 10K library - cell viability counter screen (AID 1224840; active = well fitted cell-killing curve with a large enough effect in the repeat runs, not every such curve was filed as active; also: nearly all actives have a fitted effect of over 40% in size; also: potency is read from the fitted curve at half-maximal effect)
Procedure, shortened: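 Counter-screen for cytotoxicity: after 17.5 h compound exposure at 37 C, CellTiter-Fluor reagent added to PGC/ERR cells for 30 min and fluorescence read. Cells were seeded at 2,000 per well 6 h before dosing.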

[10] = molecular target: Nuclear receptor subfamily 1 group I member 3 (Homo sapiens) (UniProt Q14994); assay: qHTS assay to identify small molecule antagonists of the constitutive androstane receptor (CAR) signaling pathway (AID 1224838);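 also: HepG2 cells stably expressing hCAR with CYP2B6 luciferase reporter stimulated by CITCO; nearly all actives have a fitted effect of over 40% in size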
Procedure, shortened: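 Antagonism measured as luciferase signal (ONE-Glo, 30 min, room temperature) in CAR-stimulated cells: HepG2-CYP2B6-hCAR double-stable line exposed 24 hr at 37 C to compound in a 15-point series plus 50 nM CITCO.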

[11] = molecular target: Nuclear receptor subfamily 1 group I member 3 (Homo sapiens) (UniProt Q14994); assay: qHTS assay to identify small molecule agonists of the constitutive androstane receptor (CAR) signaling pathway (AID 1224839); also: nearly all actives have a fitted effect of over 15% in size; also: potency is read from the fitted curve at half-maximal effect
Procedure, shortened: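 Using human hepatoma HepG2 cells engineered with hCAR and a CYP2B6-2.2kb reporter, 15-concentration compound series were incubated 24 h alongside PK11195 at 0.75 uM final, with luminescence quantified afterwards.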

[12] = qHTS assay to identify small molecule antagonists of the estrogen related receptor signaling pathway with the pleiotropic PPARgamma coactivator (PGC) from Tox21 10K library (AID 1224841; call rule not given here; also: potency is read from the fitted curve at half-maximal effect; actives are mostly falling curves and most rising ones were filed inactive; nearly all actives have a fitted effect of over 50% in size)
Procedure, shortened: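 Luminescence (One-Glo, 30 min at room temperature) after 18 h compound treatment at 37 C of PGC/ERR reporter cells plated at 2,000 cells/well and settled 6 h beforehand.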

[13] = qHTS assay to identify small molecule antagonists of the retinoic acid receptor (RAR) signaling pathway (AID 1159552; also: nearly all actives have a fitted effect of over 50% in size)
Procedure, shortened: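 Using a RARE-driven luciferase construct in C3RL4 cells, retinol at 1 uM final provided the agonist stimulus while compounds were co-applied. After 6 hours at 37 C, luminescence was recorded to flag inhibitors of retinol signaling.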

[14] = qHTS assay to identify small molecule agonists of the retinoic acid receptor (RAR) signaling pathway (AID 1159553)
Procedure, shortened: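 Luminescence was measured 30 min after luciferase reagent addition at room temperature. Before that, C3RL4 reporter cells (1,000 per well, plated overnight) were treated with compound for 6 hr at 37 C and 5% CO2.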

[15] = qHTS assay to identify small molecule antagonists of the estrogen related receptor (ERR) signaling pathway - cell viability counter screen (AID 1224818);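 also: series mostly up to about 46 µM; viability measured after 17.5 h of compound exposure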
Procedure, shortened: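 Cytotoxicity counter screen: fluorescence from CellTiter-Fluor, added after 17.5 h compound exposure at 37 C and read 30 min later. ERR cell line seeded at 2,000 cells/well, preincubated 6 h before dosing.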

[16] = qHTS assay to identify small molecule antagonists of the estrogen related receptor signaling pathway with the pleiotropic PPARgamma coactivator (PGC) cell viability counter screen (AID 1224822; also: series mostly up to about 46 µM)
Procedure, shortened: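 Viability counter-screen read by fluorescence intensity after 30 min with CellTiter-Fluor at 37 C; PGC/ERR reporter cells were exposed to compounds for 17.5 h at 37 C following a 6 h preincubation.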

Measured: Potency

Sequence of Nuclear receptor subfamily 1 group I member 3 (Homo sapiens) (Q14994 whole entry, looked up): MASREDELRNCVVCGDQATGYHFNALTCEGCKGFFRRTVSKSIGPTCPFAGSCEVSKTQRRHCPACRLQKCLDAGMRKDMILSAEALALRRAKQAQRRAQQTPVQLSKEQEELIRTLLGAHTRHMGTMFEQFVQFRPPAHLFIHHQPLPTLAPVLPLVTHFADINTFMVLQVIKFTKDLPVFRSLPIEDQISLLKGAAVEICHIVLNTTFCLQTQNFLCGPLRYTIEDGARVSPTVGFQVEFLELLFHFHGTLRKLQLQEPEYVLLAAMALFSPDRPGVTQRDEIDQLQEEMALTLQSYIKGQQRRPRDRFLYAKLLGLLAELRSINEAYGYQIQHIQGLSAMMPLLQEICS
Sequence of Luciferin 4-monooxygenase (Photinus pyralis) (P08659 whole entry, looked up): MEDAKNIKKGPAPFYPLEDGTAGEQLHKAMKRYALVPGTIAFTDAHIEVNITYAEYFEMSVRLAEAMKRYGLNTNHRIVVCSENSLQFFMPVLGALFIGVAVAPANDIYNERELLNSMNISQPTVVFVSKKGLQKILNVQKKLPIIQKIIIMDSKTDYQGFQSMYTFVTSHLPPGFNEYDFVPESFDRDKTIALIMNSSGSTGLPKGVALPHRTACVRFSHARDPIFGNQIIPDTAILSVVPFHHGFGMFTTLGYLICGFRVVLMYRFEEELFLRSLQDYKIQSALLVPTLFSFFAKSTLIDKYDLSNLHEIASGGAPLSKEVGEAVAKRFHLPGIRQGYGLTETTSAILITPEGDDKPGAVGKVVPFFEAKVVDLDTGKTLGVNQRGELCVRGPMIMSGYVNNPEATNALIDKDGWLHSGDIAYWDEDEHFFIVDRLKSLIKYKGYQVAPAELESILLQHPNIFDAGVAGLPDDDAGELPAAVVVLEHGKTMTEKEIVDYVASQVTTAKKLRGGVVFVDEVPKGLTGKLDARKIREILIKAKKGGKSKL
Sequence of Thyrotropin receptor (Homo sapiens) (P16473 whole entry, looked up): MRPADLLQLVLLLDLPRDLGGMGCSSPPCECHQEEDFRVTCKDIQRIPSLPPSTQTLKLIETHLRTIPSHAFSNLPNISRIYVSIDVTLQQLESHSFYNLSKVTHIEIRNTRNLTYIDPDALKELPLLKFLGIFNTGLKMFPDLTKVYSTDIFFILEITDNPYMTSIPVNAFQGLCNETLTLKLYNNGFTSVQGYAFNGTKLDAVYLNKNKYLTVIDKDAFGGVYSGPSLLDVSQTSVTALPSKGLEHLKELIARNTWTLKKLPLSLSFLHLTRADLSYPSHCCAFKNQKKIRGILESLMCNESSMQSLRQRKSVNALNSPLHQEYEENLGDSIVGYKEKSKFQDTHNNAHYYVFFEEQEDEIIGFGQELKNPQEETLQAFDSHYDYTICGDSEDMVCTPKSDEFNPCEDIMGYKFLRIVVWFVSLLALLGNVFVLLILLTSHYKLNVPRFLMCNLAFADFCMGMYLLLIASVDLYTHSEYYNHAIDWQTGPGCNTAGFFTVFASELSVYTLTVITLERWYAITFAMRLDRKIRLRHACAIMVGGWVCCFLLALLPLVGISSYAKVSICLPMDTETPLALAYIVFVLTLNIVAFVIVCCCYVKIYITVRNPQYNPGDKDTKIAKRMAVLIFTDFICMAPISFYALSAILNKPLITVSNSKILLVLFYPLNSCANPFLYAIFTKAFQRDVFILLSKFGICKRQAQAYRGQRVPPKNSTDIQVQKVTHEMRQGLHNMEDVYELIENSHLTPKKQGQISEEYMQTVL

CC(C)C(=O)Cl
inactive: [1] | [2] | [3] | [4] | [5] | [6] | [7] | [8]

O=[N+]([O-])O.O=[N+]([O-])O.[Cd]
inactive: [1]
active: [2] 9.69 µM | [4] 7.7 µM | [5] 6.11 µM | [9] 3.06 µM

[Cd+2].[Cl-].[Cl-]
inactive: [1]
active: [2] 24.5 µM and 6.11 µM | [4] 5.49 µM and 9.69 µM | [5] 4.36 µM and 9.69 µM | [9] 4.9 µM and 2.73 µM | [8] 55.4 µM

CC(=O)[O-].[Tl+]
inactive: [1] | [4] | [5]
active: [2] 61.5 µM

CC(C)N1C(=O)N(c2ccccc2)CSC1=NC(C)(C)C
active: [11] 24.3 µM
inactive: [1] | [3] | [5] | [10] | [6] | [7]

SCc1ccco1
inactive: [1] | [3] | [4] | [5] | [10] | [7]

C[C@]12CC[C@H](O)C[C@H]1CC[C@@H]1[C@@H]2C[C@@H](O)[C@]2(C)[C@@H](C3=CC(=O)OC3)CC[C@]12O
active: [2] 0.77 µM | [12] 3.86 µM | [8] 11 µM
inactive: [1] | [3] | [11] | [6] | [7]

COP(=O)(OC)SCn1c(=O)oc2cc(Cl)cnc21
inactive: [1] | [3] | [11] | [9] | [6]
active: [4] 30.6 µM | [7] 24.3 µM | [8] 49 µM

ClC1=C(Cl)[C@]2(Cl)[C@H]3[C@H]([C@H]4C=C[C@H]3C4)[C@@]1(Cl)C2(Cl)Cl
inactive: [1] | [3] | [4] | [9] | [8]
active: [11] 13.7 µM | [7] 9.69 µM

CCCSP(=O)(OCC)SCCC
inactive: [13] | [14] | [15] | [16] | [2] | [4] | [5] | [10] | [9] | [8]
active: [11] 25.2 µM
